According to PubChem BioAssay AID686979 (National Center for Advancing Translational Sciences (NCATS), 2013):
The campaign covered roughly 420,000 compounds. About 50,000 (12%) were called active. Not shown: some 26% with an inconclusive outcome. Shown is part of a subset that was picked to be rich in actives. A number with no mark means an inactive call. Calls follow the shape of the dose curve; as a rule, active = well fitted inhibition curve with a large enough effect; inconclusive = small, poorly fitted or top-dose-only effect; inactive = flat fitted curve, though single readings scatter.

experiment: qHTS for Inhibitors of human tyrosyl-DNA phosphodiesterase 1 (TDP1): qHTS in cells in presence of CPT; conditions: chicken DT40 Tdp1-/-;hTDP1 cells + 20 nM CPT, ATP luminescence, 48 h; series mostly up to 46.2 µM; activity change, negative = growth inhibition: at the top concentration; also: nearly all actives have a fitted effect of over 55% in size
Summary of the method: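 Cell growth measured by CellTiter-Glo luminescence after a minimum 48 h, 37 C compound exposure with 20 nM CPT in Tdp1-knockout DT40 cells stably expressing hTDP1, seeded 400/well; qHTS titration format.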
% is scaled to controls: 0 for no effect and ±100 for the full control effect; potency is read from the fitted curve at half-maximal effect.

For Cc1cc(NC(=O)CC(C)C)cc(-c2nc3ncccc3o2)c1O, which “activity change, negative = growth inhibition” value is on record?
Its value is -22.1%.

Which “activity change, negative = growth inhibition” value does the source give for CCN(C(=O)CSc1nnnn1-c1ccc(OC)cc1)C1CCS(=O)(=O)C1 (stereo not given) here?
The value was 4.62%.

For NC(c1csc(NC(=O)Nc2cccc(C(F)(F)F)c2)n1)C1CCCCC1 (stereo not given), which Potency is on record?
Its Potency is 20.6 µM (active).

For Cc1c(S(=O)(=O)NCc2ccccc2)c(=O)n(C)c(=O)n1C, which “activity change, negative = growth inhibition” value is on record?
The value was 15.1%.

Which “activity change, negative = growth inhibition” value does the source give for Cc1cccc(OCCC(=O)OCc2csc(CC(=O)Nc3ccccc3C)n2)c1 here?
Its value is -16.9%.

With Cc1ccc2[nH]c3c(=O)n(CC(=O)NC(C)C)ncc3c2c1 as the molecule, how does the “activity change, negative = growth inhibition” value read?
Its value is -21.8%.

Which “activity change, negative = growth inhibition” value does the source give for O=C(O)C(c1cccs1)C1(O)CCCCC1 (stereo not given) here?
The value was -2.18%.

Which Potency does the source give for COc1cccc(-n2cc3c(c2-c2ccccc2)c(=O)n(C)c(=O)n3C)c1 here?
Its Potency is 23.1 µM (active).

Which “activity change, negative = growth inhibition” value does the source give for COC(=O)C(=Nc1ccccc1)/C(C(=O)C(=O)N(C)c1ccccc1)=C(\O)c1ccc(Cl)cc1 here?
The value was 7.92%.

Which “activity change, negative = growth inhibition” value does the source give for CC(=O)Nc1ccc(NC(=O)c2ccc3c(c2)C(=O)N(c2ccccc2C)C3=O)cc1 here?
The value was -2.84%.

With Cc1ccc(/C=C/C(=O)OCC(=O)NCc2ccc(Cl)cc2)o1 as the molecule, how does the “activity change, negative = growth inhibition” value read?
Its value is 1.25%.

Which Potency does the source give for Cc1c(Cl)cccc1NC(=O)C1CCCN(c2ncnc3onc(C)c23)C1 (stereo not given) here?
Its Potency is 8.2 µM (active).

With O=c1[nH]c2c(c(=O)n1-c1ccccc1)CCO2 as the molecule, how does the “activity change, negative = growth inhibition” value read?
Its value is -15.9%.

Which “activity change, negative = growth inhibition” value does the source give for Cc1cc(S(=O)(=O)NCc2ccccn2)c(Cl)cc1Cl here?
Its value is -2.32%.

With COc1ccccc1OCc1ccc(C(=O)NC(C)c2ccccc2)o1 (stereo not given) as the molecule, how does the “activity change, negative = growth inhibition” value read?
Its value is 1.09%.

Which Potency does the source give for COc1ccc(OC)c2[nH]c(=O)c(CCNC(=O)C(=O)c3c[nH]c4ccccc34)cc12 here?
The Potency was 10.3 µM (active).

Which “activity change, negative = growth inhibition” value does the source give for COc1cccc(NC(=O)CN(C)C(=O)c2cc(Cl)nc3ccccc23)c1 here?
The value was -8.6%.

For CCCCCNC(=O)C(c1ccc(OC)cc1)n1c(=O)c(-c2ccccc2)nc2ccccc21 (stereo not given), which Potency is on record?
The Potency was 23.1 µM (active).

Which “activity change, negative = growth inhibition” value does the source give for O=S(=O)(N1CCOCC1)N1CCN(c2ccccc2F)CC1 here?
The value was -7.59%.

Which “activity change, negative = growth inhibition” value does the source give for COc1ccccc1CC(=O)Nc1ccc([N+](=O)[O-])cc1OC here?
Its value is -27.9%.

With Cc1cc(Br)cn2c(Cc3ccccc3C(F)(F)F)c(C3CCCCC3)nc12 as the molecule, how does the “activity change, negative = growth inhibition” value read?
The value was -28.2%.

Which “activity change, negative = growth inhibition” value does the source give for CC(=O)N1CCCc2ccc(NS(=O)(=O)c3ccc(F)cc3F)cc21 here?
The value was 3.45%.

With CCNC(=S)N1CCN(CCN=CC2=C(O)CC(C)(C)CC2=O)CC1 as the molecule, how does the “activity change, negative = growth inhibition” value read?
The value was 3.82%.

For C=CCC1=C/C(=C\c2c(N)n3nc(CC(=O)N4CCOCC4)sc3nc2=O)C=C(OC)C1=O, which “activity change, negative = growth inhibition” value is on record?
Its value is -14.2%.

For CC(NC(=O)C(C)(C)C)C(c1cccs1)N1CCN(Cc2ccccc2)CC1 (stereo not given), which Potency is on record?
Its Potency is 20.6 µM (active).

For Nc1ccn(C2CC(O)C(CO)O2)c(=O)n1 (stereo not given), which “activity change, negative = growth inhibition” value is on record?
The value was -0.714%.

Which Potency does the source give for COc1ccc(CC(=O)N2N=C(C)CC2(O)C(F)(F)F)cc1 (stereo not given) here?
The Potency was 2.91 µM (active).

For CCCn1c(SCC(=O)c2ccc3c(c2)OCCO3)nnc1C(C)C, which Potency is on record?
Its Potency is 23.1 µM (active).

With COc1cc([N+](=O)[O-])ccc1NC(=S)N1CCN(c2ccccn2)CC1 as the molecule, how does the “activity change, negative = growth inhibition” value read?
The value was -24.2%.

With COCc1cc(C(C)=O)ccc1OC as the molecule, how does the “activity change, negative = growth inhibition” value read?
The value was -3.55%.

With COc1ccc(C2C3=C(CCCC3=O)N(CC(=O)O)C3=C2C(=O)CCC3)cc1 as the molecule, how does the “activity change, negative = growth inhibition” value read?
Its value is -4.55%.

For COC(=O)c1scc(-c2ccc(C)cc2)c1S(=O)(=O)Nc1cc(Cl)c(OC)cc1OC, which Potency is on record?
Its Potency is 13 µM (active).

Which “activity change, negative = growth inhibition” value does the source give for CCN(CC(=O)Nc1c(F)cccc1F)C(=O)Cc1cccs1 here?
The value was 19.7%.

With CCOC(=O)Cc1ncccc1C(=O)Nc1ccc(OC)cc1 as the molecule, how does the “activity change, negative = growth inhibition” value read?
The value was 7.57%.

With COc1ccc(S(=O)(=O)NC(C)C(=O)N2CCCCCC2)cc1 (stereo not given) as the molecule, how does the “activity change, negative = growth inhibition” value read?
The value was -0.956%.

For COc1ccc(-n2cnnc2SCC(=O)Nc2cccc(S(N)(=O)=O)c2)cc1, which “activity change, negative = growth inhibition” value is on record?
Its value is -3.28%.

For CCCNC(=O)C1(C)CCN1C(=O)C1(c2ccccc2)CC1 (stereo not given), which “activity change, negative = growth inhibition” value is on record?
The value was 0.157%.

With CN(c1ccccc1)S(=O)(=O)c1ccc(C(=O)NCCc2ccccc2)cc1 as the molecule, how does the “activity change, negative = growth inhibition” value read?
Its value is -22%.

With C/C(=N\NC(=O)c1nc(C)cc(C)n1)c1ccccc1 as the molecule, how does the “activity change, negative = growth inhibition” value read?
Its value is 10.9%.

Which Potency does the source give for CC1Cc2cc(S(=O)(=O)CCC(=O)NCc3ccc(Cl)cc3)ccc2N1C(=O)C1CC1 (stereo not given) here?
The Potency was 3.66 µM (active).

With Cc1cccc(C)c1NC(=S)N1CCCCCC1 as the molecule, how does the “activity change, negative = growth inhibition” value read?
Its value is -7.74%.

Which “activity change, negative = growth inhibition” value does the source give for COc1ccc(CN(C)CCn2cc(C(=O)N3CCSCC3)nn2)cc1C here?
The value was 11.4%.

Which “activity change, negative = growth inhibition” value does the source give for COC(=O)[C@@H]1C[C@@]2(O)[C@@H](O)[C@@H](O)[C@@H](O)C[C@H]2N1Cc1ccc(C)s1 here?
Its value is -25%.

With CC(C)Oc1ccc(CCc2n[nH]c(=S)n2Cc2ccccc2)cc1 as the molecule, how does the Potency read?
The Potency was 25.9 µM (active).

For Cc1ccc(CSc2ccc(S(=O)(=O)N3CCCCC3)cn2)cc1, which “activity change, negative = growth inhibition” value is on record?
The value was -0.899%.

For COC(=O)c1c(NC(=O)c2ccccc2F)sc2c1C(C(=O)OC)CC2 (stereo not given), which “activity change, negative = growth inhibition” value is on record?
Its value is -29%.

With Cc1cc(C)cc(OCC(=O)Nc2c(C(=O)c3ccccc3)oc3ccccc23)c1 as the molecule, how does the “activity change, negative = growth inhibition” value read?
The value was -27.4%.

With COc1ccc(C(=NN)c2ccc(OC)cc2)cc1 as the molecule, how does the “activity change, negative = growth inhibition” value read?
Its value is 4.73%.

For Cc1nc2ccc(S(=O)(=O)N(C)CC(=O)NC(C)c3ccccc3)cc2s1 (stereo not given), which “activity change, negative = growth inhibition” value is on record?
The value was -11.6%.

For CC(C)C[C@H](CO)Nc1nc(N(C)c2cccc(Cl)c2)c2ncn(C(C)C)c2n1, which Potency is on record?
The Potency was 16.4 µM (active).
